Source: PubChem (National Center for Advancing Translational Sciences (NCATS))
HT1080NT lethal: kills 2HG-producing HT-1080-NT fibrosarcoma cells. HT-1080-NT fibrosarcoma viability, CellTiter-Glo ATP luminescence, 48 h. Potency, µM (titrated, usually from 46.1 µM), inactives show top-dose activity, negative = less viability, hits mostly cytotoxic. 360,000 tested, 1.6% active. AID 686970;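 also: NT is the 2HG producing partner of a matched IDH1 knockdown line; potency is read from the fitted curve at half-maximal effect; 0% = DMSO-treated cells and -100% = media-only wells without cells; nearly all actives have a fitted effect of over 55% in size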
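Luminescent CellTiter-Glo readout after 48 hours of compound exposure at 37 degrees C defined viability of HT-1080-NT cells. Activity was normalized to DMSO wells and cell-free media wells; concentration-response curves were fitted and assigned curve classes.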
HT1080 IDH1KD tx: HT-1080 IDH1 knockdown cell toxicity (counter line); HT-1080 IDH1 knockdown viability, ATP luminescence, 48 h; 360,000 tested, 2% active; AID 686971; Potency, µM (top dose mostly 46.1 µM), inactives show at the highest dose activity, negative = toxicity, most hits filed as cytotoxic;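 also: potency is read from the fitted curve at half-maximal effect; 0% = DMSO wells and -100% = cell-free medium wells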
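Assay cells: HT-1080 with IDH1 knockdown, 750 per well, RPMI/5% FBS. Exposure: 48 h at 37 °C following 2 h pre-incubation. Read: CellTiter-Glo luminescence; fitted concentration-response, curve class assigned.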
TDP1 cell noCPT: qHTS for Inhibitors of human tyrosyl-DNA phosphodiesterase 1 (TDP1): qHTS in cells in absence of CPT; Potency, µM (top dose mostly 46.2 µM), inactives show at the highest dose activity change, negative = growth inhibition, hits mostly inhibitors; DT40 Tdp1-/- hTDP1 cells, no CPT, ATP luminescence, 48 h; 420,000 tested, 15% active; AID 686978, 2013; also: potency is read from the fitted curve at half-maximal effect; nearly all actives have a fitted effect of over 55% in size
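Stably hTDP1-transfected Tdp1-null chicken DT40 cells were treated with library compounds minus camptothecin and grown for at least 48 hr at 37 °C, after which cellular ATP was quantified by luminescence.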
IL-1B inflam inh: inhibitors of inflammasome signaling (IL-1 beta secretion); THP-1 LPS/ATP IL-1B secretion, AlphaLISA, 16 h; hits give low values; activity change, % at 57.5 µM; 360,000 tested, 4.7% active; AID 743279; in the data active = activity change below about -50%; inconclusive = mostly about -30% to -49%
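Secreted IL-1B measured by AlphaLISA bead assay after 16 h compound exposure of THP-1 cells; compounds (final up to 57.5 uM) added 1 h before LPS (250 ng/mL) and ATP (1.25 mM) stimulation; lower signal means less secretion.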
DT40 TDP1 CPT: growth inhibition of DT40 Tdp1-/-;hTDP1 cells with camptothecin (screen for TDP1 inhibitors); Potency, µM (highest dose often 46.2 µM), inactives show at the top dose activity change, negative = growth inhibition, hits mostly inhibitors; 420,000 tested, 12% active; chicken DT40 Tdp1-/-;hTDP1 cells + 20 nM CPT, ATP luminescence, 48 h; AID 686979; also: potency is read from the fitted curve at half-maximal effect; nearly all actives have a fitted effect of over 55% in size
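Chicken DT40 Tdp1-/- cells stably complemented with human TDP1 were seeded at 400 cells/well in medium containing 20 nM camptothecin, exposed to pin-transferred compounds, and grown at 37 °C for at least 48 hr. Viability was read as ATP luminescence.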
Starred values were filed as active, the others as inactive; i = inactive; ? = inconclusive; nt = not tested or not shown; [ ] = dose if it differs, or a comment. Only some compounds are listed: those with a hit (about 19% of all), similar ones and a draw of the others. Unless noted, calls follow the shape of the dose curve; as a rule, active = well fitted curve in the direction sought with a large enough effect; inconclusive = small, poorly fitted or top-dose-only effect, or another doubt; inactive = no such curve, though single readings can be large; an effect the other way counts as inactive or inconclusive. Unless noted, % is scaled to controls: 0 for no effect and ±100 for the full control effect.

SMILES	HT1080NT lethal	HT1080 IDH1KD tx	TDP1 cell noCPT	IL-1B inflam inh	DT40 TDP1 CPT
NS(=O)(=O)c1ccc(CCNC(=O)c2ccc3nc4ccc(Cl)cc4c(=O)n3c2)cc1	1%	2%	?	-2	-24%
COc1cccc(-c2oc3c(c2C#CCCO)C(O)CCC3)c1 (configuration not stated)	4%	1%	-15%	3	-8%
Cc1cccc(C)c1OCC(=O)NNC(=O)CCNC(=O)c1ccco1	2%	7%	-1%	14	-3%
N#Cc1c(N2CCCC(O)C2)nc(N)c2c(N)nc3c(c12)CC(=O)N3C12CC3CC(CC(C3)C1)C2 (configuration not stated)	-16%	-14%	18µM*	9	16µM*
COc1ccc(/C=C(\NC(=O)c2ccco2)C(=O)Nc2ccc(C(C)=O)cc2)cc1	1%	0%	4%	i	9%
COC(=O)CCn1[nH]c(=O)c2ccccc2c1=O	9%	29%	-11%	-13	19%
CC1(C(=O)NS(=O)(=O)c2ccc(F)cc2F)CCN1C(=O)Cc1ccc(-c2ccccc2)cc1 (configuration not stated)	6%	4%	-13%	1	-5%
CCN1C(=O)/C(=C\C(=O)c2cccs2)c2cc(Br)ccc21	-19%	-8%	15µM*	-7	13µM*
NNC(=S)Nc1ccc(S(=O)(=O)N2CCOCC2)cc1	5%	-2%	15%	10	-7%
Cc1ccc(C(C)C)cc1S(=O)(=O)Nc1ccncc1	12%	-2%	-13%	-7	-10%
CC(=O)Nc1cccc(-c2ccnc3c2CC(C(=O)NCCN(C)C)O3)c1 (configuration not stated)	9%	3%	-1%	16	-26%
Cn1c(C(=O)N2CCCC(C(=O)NCCc3ccccc3)C2)cc2sccc21 (configuration not stated)	?	?	5.8µM*	15	5.8µM*
O=C(c1ccccc1OCc1ccc(Cl)cc1)N1CCN(c2ccccn2)CC1	-18%	-8%	?	-18	23µM*
COCCNC(=O)C(c1ccc(F)cc1)N(C(=O)CCC(=O)Nc1ccccn1)C1CCCCC1 (configuration not stated)	9%	12%	-13%	-6	0%
Cc1nc(C)c(C(=O)OCC(=O)Nc2cccc(C)c2C)s1	15%	5%	-23%	32	?
COC(=O)c1ccc(/C=C/C(=O)c2ccc(OC)cc2)cc1	6%	?	16µM*	?	?
COc1ccc(NC(=O)CCCC(=O)OCC(=O)c2cccc(OC)c2)cc1	-15%	1%	-9%	-8	4%
CCCN1CNc2c(c(=O)[nH]c(=S)n2CCc2ccc(C)cc2)C1	8%	16%	?	nt	?
COc1ccc(S(=O)(=O)N2CCOC23CCN(S(=O)(=O)c2c(C)cc(C)cc2C)CC3)cc1	-26%	-5%	16µM*	-9	?
CCOc1ccc(NC(=O)CSc2nc3c(oc4ccccc43)c(=O)n2-c2ccccc2C)cc1	nt	nt	23µM*	nt	?
COc1ccc(CC(=O)Nc2ccc(-c3noc(-c4ccccc4OC)n3)cc2)cc1	-25%	?	?	-63*	?
CN(C)CCCN(C(=O)COc1ccc(Cl)cc1)c1nc2ccc(F)cc2s1	-8%	-9%	-21%	-65*	-11%
CN(C)S(=O)(=O)c1ccc(C(=O)NCCSc2c(-c3ccc(Cl)cc3)[nH]c3ccccc23)cc1	nt	nt	5.2µM*	nt	4.1µM*
CC(C)C(=O)c1cn(CC(=O)NCc2ccco2)c2ccccc12	6%	13%	-17%	19	?
CC(=O)Nc1ccc(OCCCNC(=O)c2c(-c3ccccc3)noc2C)cc1	1%	0%	15µM*	13	?
SMILES	HT1080NT lethal	HT1080 IDH1KD tx	TDP1 cell noCPT	IL-1B inflam inh	DT40 TDP1 CPT
CC(=O)C1=CCC(c2ccc(C)cc2)N(S(=O)(=O)c2ccc(Cl)cc2)C1 (configuration not stated)	-26%	?	16µM*	?	?
CCOC(=O)C(C)Oc1cccc2c(=O)n(CC(=O)NCc3ccco3)ccc12 (configuration not stated)	?	1.6µM*	2.1µM*	-54*	1.6µM*
COc1ccc(Cn2c(=O)cc(N)n(-c3ccccc3C)c2=O)cc1	21µM*	16µM*	?	nt	?
Cc1sc2ccccc2[n+]1CCCC[n+]1c(C)sc2ccccc21	nt	nt	2.5µM*	nt	4.5µM*
C[C@H](CO)N1C[C@H](C)[C@@H](CN(C)S(=O)(=O)c2ccccc2F)Oc2ncc(C#Cc3cccnc3)cc2C1=O	-9%	-5%	15µM*	-6	?
CC(=O)NS(=O)(=O)c1ccc(NC(=O)NC2CCCCC2)cc1	5%	6%	-5%	6	0%
Cc1ccc(NC2=NCC(=O)N2C2CCCC2)c(C)c1	8%	5%[9.24 µM]	?	7	-20%
Cc1ccc(/C=C/C(=O)NCCc2ccccc2)o1	-3%	-2%	29µM*	-27	5.8µM*
CN(CCCn1ccc(N)nc1=O)Cc1ccco1	-3%	0%	-20%	9	-1%
CCOC(=O)[C@]12CCC=C1N(Cc1ccc3c(c1)OCO3)C(=O)[C@H](CC(=O)N1CCSCC1)C2	3%	-9%	?	13	?
COc1ccc(C)cc1S(=O)(=O)Nc1ccc2c(c1)N(C(C)=O)CCC2	2%	-4%	16µM*	11	26µM*
COc1ccc(NC(=O)COC(=O)Cc2ccccc2[N+](=O)[O-])cc1OC	-2%	-2%	26µM*	-4	?
Cn1cccc1C(=O)N1CCC2(CCCN(Cc3ccccc3)C2)CC1	nt	nt	-23%	nt	-2%
CN(C)c1ccc(/C=C2/C=C(c3ccc4c(c3)CCCC4)OC2=O)cc1	4%	11%	?	10	?
Cc1cc(NC(=O)COC(=O)COc2ccc(Cl)c(C)c2)no1	9%	11%	-26%	-2	-13%
Cc1ccc(NC(=O)CSc2nc3ccccc3nc2Cc2ccccc2)c(Cl)c1	nt	nt	?	nt	-27%
Cc1ccc(Nc2nc3nonc3[nH]c2=O)cc1C	?	?	?	7	?
